CYP2C9 act = human CYP2C9 activators, primary screen, biochemical, luminescence; Cytochrome P450 2C9 (Homo sapiens), P11712; 96,000 tested, 1.4% active; activation factor at 5 µM; recombinant CYP2C9, luciferin-H conversion; stronger effect = higher value; factor 1 = untreated enzyme, 0 = blocked; AID 1024, 2008;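 active means activation factor of 2 or more for CYP2C9 at a 5 µM dose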;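 further: 0 = sulfaphenazole-blocked wells and 1 = vehicle-only wells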
CYP2C19 inhib = blockers of cytochrome P450 2C19 activity – biochemical, luminescence, ADME assay, primary screen; P33261; CYP2C19 Supersomes, luciferin-H EGE luminescence, 30 min; inhibition, % at 5 µM; 96,000 tested, 21% active; AID 778, 2007;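 active means CYP2C19 inhibition above a set limit at 5 µM in the primary screen, cut at about 50% in these data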;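 further: plate controls were negative control wells for no effect and 2.5 mM tranylcypromine positive control for full effect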
CYP2C9 inh = blockers of cytochrome P450 2C9 activity – biochemical, luminescence, ADME assay, primary screen | CYP2C9 Supersomes, luciferin-H conversion | inhibition, % at 5 µM | 96,000 tested, 20% active | AID 777, 2007;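 active means blocking of liver enzyme CYP2C9 beyond about 50% at 5 µM, limit read from the data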
sEH inhibitor = soluble epoxide hydrolase inhibitors, primary screen, biochemical, human sEH. Bifunctional epoxide hydrolase 2 (Homo sapiens), P34913. recombinant human sEH enzymatic activity assay. inhibition, % at 2 µM. 91,000 tested, 0.34% active. AID 707, 2007; in the data active means inhibition above about 80%
Target sequence (P34913 whole entry, looked up): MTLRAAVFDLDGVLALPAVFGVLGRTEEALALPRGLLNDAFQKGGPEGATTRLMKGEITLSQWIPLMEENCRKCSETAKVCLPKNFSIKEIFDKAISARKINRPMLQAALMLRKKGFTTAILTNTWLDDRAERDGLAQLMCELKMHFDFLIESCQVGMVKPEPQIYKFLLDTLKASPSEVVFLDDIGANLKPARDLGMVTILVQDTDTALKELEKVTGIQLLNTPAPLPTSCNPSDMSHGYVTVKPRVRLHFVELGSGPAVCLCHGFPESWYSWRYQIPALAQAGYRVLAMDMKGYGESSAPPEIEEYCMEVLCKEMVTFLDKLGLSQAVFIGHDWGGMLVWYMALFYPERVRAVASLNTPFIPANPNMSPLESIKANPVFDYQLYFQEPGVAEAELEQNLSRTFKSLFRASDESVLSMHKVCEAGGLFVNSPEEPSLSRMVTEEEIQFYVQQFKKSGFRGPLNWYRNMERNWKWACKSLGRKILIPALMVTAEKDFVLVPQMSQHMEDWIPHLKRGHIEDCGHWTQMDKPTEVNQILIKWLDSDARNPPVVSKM
sEH act = soluble epoxide hydrolase activators, primary screen, biochemical, human sEH; Bifunctional epoxide hydrolase 2 (Homo sapiens), P34913; purified human sEH enzymatic activity, activator screen; activation, % at 2 µM; 91,000 tested, 0.04% active; AID 717, 2007; in the data active means activation above about 37%
CYP2C19 activ = human CYP2C19 activators, primary screen, biochemical, luminescence; Cytochrome P450 2C19 (Homo sapiens), P33261; recombinant CYP2C19, luciferin-H EGE luminescence; stronger effect = higher value; 0 = fully inhibited enzyme, 1 = untreated enzyme; activation factor at 5 µM; 96,000 tested, under 10 active; AID 1025, 2008;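 active means activation factor of at least 2 at 5 µM in the primary screen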;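 further: 0 = wells with 2.5 mM tranylcypromine and 1 = vehicle-only wells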
The depositor's hits bear a star; · = not tested or not shown. An excerpt weighted towards active compounds, which were near 27% of everything screened.

SMILES	CYP2C9 act	CYP2C19 inhib	CYP2C9 inh	sEH inhibitor	sEH act	CYP2C19 activ
COc1ccc(C2NC(=O)c3ccccc3O2)c(OC)c1OC (configuration not stated)	0.3	84.8*	69.8*	7.7	-9.4	0.2
CC(=O)c1nn(-c2cccc(Br)c2)cc1C(=O)c1ccc(Br)cc1	2.4*	-17.1	-139.6	-0.6	2.5	1.2
O=C1C/C(=C/NCc2ccccc2)C(=O)N1	1	0.1	-2.9	-9.3	9.9	1
Cc1ccc(NC(=O)CSC2=C(C#N)C(c3ccco3)CC(=O)N2)cc1 (configuration not stated)	0.5	81.4*	49.9	24.2	-22.7	0.2
C=CCOc1ccc(CNn2c(C)n[nH]c2=S)cc1OC	0.9	61.0*	9.7	-26.5	25.0	0.4
CN(C)c1ccc(-c2nn3c(-c4ccccc4Cl)nnc3s2)cc1	0.9	26.6	13.3	-11.8	11.3	0.7
CC1CC(N(C(=O)c2ccccc2Cl)c2ccccc2)c2ccccc2N1 (configuration not stated)	0.9	7.2	9.5	7.0	-8.0	0.9
O=C(NNC(=S)NC(=O)C12CC3CC(CC(C3)C1)C2)c1ccncc1	0.1	66.8*	93.9*	3.3	-5.2	0.3
CCCC/C(O)=N\S(=O)(=O)c1ccc(N=NN(C)C)cc1	·	·	·	-19.2	19.2	·
CC(=O)Nc1ccc(NS(=O)(=O)c2cn(C)c(=O)n(C)c2=O)cc1	1.2	-16.7	-15.3	-2.1	1.3	1.2
N#Cc1ccc(OCC(=O)NCCc2ccc(S(N)(=O)=O)cc2)cc1	0.9	7.7	7.8	2.1	-3.2	0.9
N#CC(c1ccccc1)c1ccc2c(C(F)(F)F)cc(C(F)(F)F)nc2n1 (configuration not stated)	0.8	-5.4	16.0	-24.9	21.4	1.1
Cc1cccc2cc(CN(Cc3ccccc3)C(=O)N(C)C)c(=O)[nH]c12	0.6	44.8	40.5	-11.3	13.2	0.6
COc1ccc2c(c1)c(=O)oc1c(C)c(OCC(=O)N3CCc4ccccc4C3)ccc12	0.4	36.7	62.5*	-15.8	16.6	0.6
Cc1ccc(-n2nnnc2SCn2nnc3ccccc3c2=O)c(C)c1	1.7	30.2	-65.9	-1.8	3.8	0.7
Cc1ccc2nc(SCc3nc4c(cnn4-c4ccccc4)c(=O)[nH]3)[nH]c2c1	0.9	0.3	8.0	-3.1	3.8	1
Cc1nn(-c2ccccc2)c2[nH]c(=O)c(CNc3ccc(N4CCOCC4)cc3)cc12	0.4	33.7	56.8*	6.6	-7.0	0.7
Cc1nc2cc(N3CCN(C)CC3)c(NC(=O)Cc3ccccc3)cc2c(=O)n1Cc1ccccc1	0.3	66.9*	66.6*	5.5	-6.0	0.3
CCOC(=O)c1c(-c2cccs2)csc1NC(=O)C(C)(C)C	0.6	-12.9	42.9	0.9	-1.4	1.1
Cc1ccc2cccc(NC(=O)c3ccc(Br)o3)c2n1	1.5	-7.8	-45.8	-6.7	4.7	1.1
CCc1nc(SCC(=O)N2c3ccccc3Sc3ccccc32)c2ccccc2n1	0.5	-0.5	53.3*	-10.0	10.3	1
O=C(NC1CCS(=O)(=O)C1)Oc1ccc(Cl)cc1 (configuration not stated)	1.1	-9.3	-9.5	0.9	-3.5	1.1
c1ccc2cc(-c3cc4ccccn4c3)ccc2c1	0.9	9.1	12.6	4.4	-1.3	0.9
FC(F)(F)c1cc(-c2cccs2)nc(-n2cc(Cl)cn2)n1	0.7	-6.4	29.1	-8.9	5.9	1.1
C=CCn1c(=O)c2c(nc3n2CCS3)n(C)c1=O	1	-3.7	-0.2	5.1	-2.3	1
SMILES	CYP2C9 act	CYP2C19 inhib	CYP2C9 inh	sEH inhibitor	sEH act	CYP2C19 activ
CC1(C)CC(=O)C2=C(C1)OC(=O)C2(NC(=O)c1cccs1)C(F)(F)F (configuration not stated)	0.4	-15.0	55.8*	-3.1	3.1	1.1
O=[N+]([O-])c1ccc(N=Nc2ccc(O)cc2O)cc1	0.4	69.4*	57.4*	7.5	-10.2	0.3
COc1ccc(-n2nc(C(=O)N3CCN(Cc4ccc5c(c4)OCO5)CC3)c3ccccc3c2=O)cc1	0.3	32.9	74.4*	·	·	0.7
Cc1n[nH]c(C)c1C(=O)CC1(O)C(=O)N(Cc2ccccc2)c2ccc(Br)cc21 (configuration not stated)	0.4	98.9*	60.9*	1.8	-1.5	0
COc1ccc(CNC(=O)c2csc(Cc3ccc(OC)cc3)n2)cc1	0.3	48.6	66.8*	6.3	-4.2	0.5
CCCN1C2=NS(=O)(=O)CCN2c2ccccc21	1.2	-1.0	-20.9	-0.2	-1.6	1
Cc1cccc(OCc2nnc(SCC(=O)Nc3ccc(C)c(Cl)c3)o2)c1	1	-15.2	-1.6	-0.9	-0.4	1.2
c1ccc(CCn2c3ccccc3c3nnc(SCc4ccc5nonc5c4)nc32)cc1	0.5	21.3	45.6	1.4	1.5	0.8
N#C/C(=C/c1ccc(N2CCCC2)c([N+](=O)[O-])c1)c1nc2ccccc2[nH]1	0.4	73.0*	58.1*	10.5	-10.1	0.3
CCOC(=O)C1CCN(Cc2oc(CO)cc(=O)c2O)CC1	1	13.5	4.7	4.2	-7.0	0.9
O=C(CN1CCCCCC1)Nc1ccccc1F	1.1	63.1*	-11.0	-2.2	6.0	0.4
COc1cccc(C2=CC(c3cccs3)n3nnnc3N2)c1 (configuration not stated)	0.6	38.1	40.1	-12.9	14.5	0.6
CCOc1ccc(N2C(=O)CC(N3CCC(NC(=O)Nc4ccccc4)CC3)C2=O)cc1 (configuration not stated)	0.4	89.6*	58.7*	34.5	-35.0	0.1
O=C(NCC1c2ccccc2CCN1C(=O)CN1C(=O)c2ccccc2C1=O)C1CCCCC1 (configuration not stated)	0.3	-7.6	72.0*	7.3	-11.2	1.1
Cc1ccc(S(=O)(=O)NCC(=O)N(CC(=O)NCC2CCCO2)C2CCCC2)cc1 (configuration not stated)	0.8	14.4	21.5	-2.0	2.0	0.9
Cc1ccccc1C(=O)c1c[nH]c(C(N)=O)c1	1	-11.3	0.9	-13.6	14.1	1.1
O=c1cc(-c2ccccc2)nc2nc(COc3ccccc3)[nH]n12	0.7	4.6	28.3	11.8	-9.5	1

Source: PubChem (several laboratories)
